Hits are enriched below; roughly 2.2% of the tested compounds scored in any of these assays.
miR-122 sensor: miR-122 inhibition in Huh7 cells; activation (reporter increase), % at 12.5 µM; 340,000 tested, 0.3% active; Huh7 miR-122 Renilla luciferase sensor, 48 h; neutral wells = 0, positive control = 100;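 active = mean replicate activation score at least 90 and every replicate individually at or above 90; inconclusive = only one of the two criteria met; inactive = neither criterion met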;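 note: higher luciferase means less miR-122 activity so hits act as miR-122 inhibitors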
C2C12 statin: protects C2C12 myotubes from simvastatin toxicity. AID 602340. ATP luminescence, 48 h; scaled: DMSO 0, geranylgeraniol control 100. rescue of ATP level, % at 7.49 µM. 330,000 tested, 0.78% active;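 active = mean ATP rescue above about 67%, or every replicate alone reaching that limit, limit read from the data, passing the limit was not always enough; inconclusive = no clear call, values can overlap the other calls; inactive = mean under the limit and some replicate under it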;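 note: myotubes were challenged with 10 µM simvastatin during compound exposure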
PGC1a acetyl inh: lowers PGC1a acetylation signal in U2OS cells. 350,000 tested, 0.17% active. inhibition, % at 15.6 µM. AlphaScreen anti-acetyl-lysine; with virally co-expressed GCN5 acetyltransferase;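 active = every replicate shows inhibition of at least 40%; inconclusive = mean inhibition at least 40% but some replicate below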;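 note: 0% = neutral control wells and 100% = positive control wells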
PvdQ inh: blocks Pseudomonas aeruginosa PvdQ acylase activity | inhibition, % at 10 µM | 340,000 tested, 0.063% active | purified PvdQ acylase, fluorescence plate reader; in the data active = inhibition above about 30%, passing the limit was not always enough; inconclusive = no clear call, values can overlap the other calls;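 note: 0% = vehicle neutral wells and 100% = reference inhibitor wells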
DENV2 CPE: protects cells from dengue virus 2 cytopathic effect. DENV2-infected cells, cytopathic effect rescue, plate reader. CPE inhibition, % at 9.99 µM. 350,000 tested, 1.7% active. AID 651640; in the data active = CPE inhibition above about 20%, passing the limit was not always enough; inconclusive = no clear call, values can overlap the other calls; tested in BHK-21 cells;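 note: 0% = median of neutral control wells and 100% = median of positive control wells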
Numbers without * were called inactive; ? = inconclusive; / = no result given; ! = not confirmed by another sample; [ ] = dose if it differs, or a comment.

SMILES | miR-122 sensor | C2C12 statin | PGC1a acetyl inh | PvdQ inh | DENV2 CPE
C[C@@H]1CN([C@@H](C)CO)C(=O)Cc2cc(NC(=O)Cc3ccccc3)ccc2O[C@@H]1CN(C)Cc1ccc(C(=O)Nc2ccccc2N)cc1 | 3[16.7 µM] | -38 | 5 | / | -6
CO[C@@H]1CN(C)C(=O)c2ccc(NS(=O)(=O)c3cn(C)cn3)cc2OC[C@@H](C)NC[C@H]1C | / | -9 | 8 | / | -3
CC(C)NC(=O)N(C)C[C@H]1Oc2cc(C3=CCCC3)ccc2S(=O)(=O)N([C@@H](C)CO)C[C@@H]1C | 19[16.7 µM] | 14 | -8 | / | -9
CC(C)(C)c1ccc(NC(=S)NCc2cccs2)cc1 | 56 | -9 | -8 | -22 | /
Nc1ncccc1C(=O)OCC(=O)N1CCN(S(=O)(=O)c2ccc(Cl)cc2)CC1 | 10 | -6 | 14 | -8 | 45*
COc1ccc(NC(=O)N[C@H]2CC[C@@H](CCn3cc(-c4ccc(OC)cc4)nn3)O[C@H]2CO)cc1 | / | 0 | -1 | / | -2
CCCNC(=O)N1CC2(C1)[C@H](c1ccccc1)[C@H](CO)N2C(=O)CC1CC1 | / | / | 0 | / | 23*
CCCCCCn1c(N2CCC(C)CC2)nc2c1c(=O)[nH]c(=O)n2C | -7 | 8 | 15 | -2 | /
C[C@H](O)C#Cc1ccc2c(c1)O[C@H](CN(C)C(=O)Nc1ccccc1)[C@H](C)CN([C@@H](C)CO)S2(=O)=O | 8[16.7 µM] | 18 | 20 | / | 0
Cc1cccc(S(=O)(=O)N2CC[C@@H]3[C@@H](CO)N(C)c4ccc(-c5ccc(C#N)cc5)cc4[C@@H]32)c1 | -4[16.7 µM] | 3 | 12 | / | 45*
COc1cc(/C=C(\NC(C)=O)C(=O)Nc2ccc(NC(C)=O)cc2)ccc1OC(C)=O | / | / | / | -4 | /
C/C=C/c1ccc2c(c1)O[C@@H](CN(C)Cc1ccc(F)cc1)[C@H](C)CN([C@@H](C)CO)S2(=O)=O | -4[16.7 µM] | -54 | 16 | / | 10
COc1ccc(N(CC(=O)Nc2ccc(OC)cc2OC)S(=O)(=O)c2ccccc2)cc1 | / | / | -17 | -11 | 2
C[C@H](CO)N1C[C@H](C)[C@H](CN(C)Cc2ccc3c(c2)OCO3)OCCCC[C@H](C)Oc2ccc(NC(=O)CCCN(C)C)cc2C1=O | -8[16.7 µM] | -46 | 2 | / | -3
C[C@@H]1CN([C@H](C)CO)C(=O)c2cc(C#C[C@@H](C)O)cnc2O[C@H]1CN(C)C(=O)c1ccc(F)cc1 | -1 | 5 | -13 | / | 43*!
O=C(C[C@@H]1CC[C@H]2[C@@H](COC[C@H](O)CN2Cc2ccccc2)O1)N[C@@H]1CCN(Cc2ccccc2)C1 | -10[16.7 µM] | 10 | 2 | / | 39*
Cc1cccc(S(=O)(=O)N2CCCCN3[C@@H](CO)[C@@H](c4ccc(-c5cccnc5)cc4)[C@@H]3C2)c1 | -1[16.7 µM] | / | -18 | / | 28*
O=S(=O)(c1ccccc1)N(CC(O)COc1ccccc1)c1ccccc1 (stereo not given) | 131* | 37 | -16 | -8 | /
Cc1ccc(Sc2nc(C)c([N+](=O)[O-])c(C)c2C#N)cc1 | -6 | 26 | 4 | / | 29*
Cc1cc(F)ccc1S(=O)(=O)NCC(c1ccc2c(c1)OCO2)N1CCOCC1 (stereo not given) | / | 1 | 9 | 23 | 0
C[C@H]1CN([C@@H](C)CO)C(=O)c2cccc(NC(=O)Nc3ccc(C(F)(F)F)cc3)c2O[C@@H]1CN(C)CC1CC1 | -1[16.7 µM] | 27 | -29 | / | 31*
O=C(c1cccnc1)N1CCCCN2[C@H](CO)[C@H](c3ccc(C#Cc4ccccc4)cc3)[C@@H]2C1 | 10[16.7 µM] | / | 1 | / | /
CCCCCn1ccc(=N)cc1 | -28 | -20 | 6 | 5 | /
CO[C@@H]1CN(C)C(=O)c2ccc(NC(=O)NC(C)C)cc2OC[C@@H](C)N(C(=O)C2CCC2)C[C@H]1C | / | / | 6 | / | -7
O=C1O[C@@H](c2ccccc2)[C@@H](c2ccccc2)N2[C@@H](c3ccccc3OCCO)[C@]3(C(=O)Nc4ccc(C#CCCO)cc43)[C@@H](C(=O)O)[C@H]12 | / | / | / | / | 20
SMILES | miR-122 sensor | C2C12 statin | PGC1a acetyl inh | PvdQ inh | DENV2 CPE
O=C(c1cc(C2CC2)on1)N1CCN(C(c2ccccc2)c2ccccc2)CC1 | -8 | -1 | 0 | -4 | 40*
CN1CCN(C(=O)C2=C[C@H](C3CC3)C[C@H](OCCCCO)O2)CC1 | / | / | 4 | / | -8
C[C@H](CO)N1C[C@H](C)[C@H](CN(C)Cc2ccc(C(=O)Nc3ccccc3N)cc2)Oc2c(NS(=O)(=O)c3cn(C)cn3)cccc2C1=O | / | / | -2 | / | 34*
COc1cccc(-c2ccc3c(c2)[C@H]2[C@H](CCN2C(=O)Nc2ccccc2OC)[C@H](CO)N3C)c1 | -11[16.7 µM] | 41 | 6 | / | 15
NC(=O)C1CCN(C(=O)C2CC(=O)N(c3ccc4c(c3)OCCO4)C2)CC1 (stereo not given) | / | -1 | / | -7 | 24*
COc1ccccc1NS(=O)(=O)c1cccc(NC(=O)c2ccc3ccccc3n2)c1 | 73 | 110* | 3 | -9 | 5
Cc1ccc(C)c(S(=O)(=O)NC2CCSC2=O)c1 (stereo not given) | 9 | 3 | -19 | 79* | 0
CC(C)c1ccc(C(=O)N/N=C/c2cccc(Cl)c2Cl)cc1 | 4 | 113* | -5 | -16 | /
CCCc1cc(=O)oc2c(C)c(OC3CCCCC3=O)ccc12 (stereo not given) | 0 | -16 | / | -5 | 26*
Cc1ccc(-c2nnc(OCCN3CCOCC3)c3ccccc23)cc1 | -5 | 111* | -4 | -16 | /
COc1ccc(S(=O)(=O)N[C@H]2C=C[C@@H](CC(=O)NCCc3ccccc3)O[C@@H]2CO)cc1 | / | -1 | -2 | / | 24*
O=C(C[C@H]1C/C=C\CC[C@H](Cc2ccc(F)cc2)C(=O)O[C@@H](c2ccccc2)CNC1=O)N[C@@H](CO)Cc1ccccc1 | / | 6 | / | -12 | /
C[C@@H]1CN([C@H](C)CO)C(=O)Cc2cc(NC(=O)Nc3cccc4ccccc34)ccc2O[C@H]1CN(C)Cc1ccc(C(F)(F)F)cc1 | 1[16.7 µM] | 57 | -1 | / | -8
N#C/C(=C/c1ccco1)c1nc2ccccc2s1 | 1 | / | 8 | 41* | /
C[C@@H]1CN([C@@H](C)CO)C(=O)c2cc(N(C)C)ccc2O[C@H]1CN(C)S(=O)(=O)c1ccccc1 | 3[16.7 µM] | 0 | 31 | / | 79*
CN1c2ccc(-c3ccc(C#N)cc3)cc2[C@H]2[C@H](CCN2S(=O)(=O)c2cccc(F)c2)[C@@H]1CO | -8[16.7 µM] | -22 | 24 | / | 3
Cc1noc(C)c1S(=O)(=O)Nc1ccc2c(c1)C(=O)N([C@H](C)CO)C[C@H](C)[C@H](CN(C)C(=O)Nc1ccccc1)OCCCC[C@H](C)O2 | 6[16.7 µM] | / | -10 | / | 33*
CN1CCN(c2ccc(NC(=S)NC(=O)c3cccc4c(Br)cccc34)cc2)CC1 | 6 | 126* | -15 | -14 | 4
C[C@@H]1CN([C@H](C)CO)C(=O)Cc2cc(NS(=O)(=O)c3cn(C)cn3)ccc2O[C@@H]1CN(C)C(=O)Nc1ccc(C(F)(F)F)cc1 | 2[16.7 µM] | -1 | -17 | / | -5
Cc1c(Cl)cccc1NC(=O)CCCn1cnc([N+](=O)[O-])n1 | 251* | 11 | -8 | -11 | 3
Cc1cc(NC(=O)CCC(=O)N(CCC(C)C)C(C(=O)NC2CCCC2)c2cccnc2)no1 (stereo not given) | 0 | 105* | -4 | -15 | /

From PubChem
